This is one part of a sample in which hits are shown more often than they occur.
miR-122 inh = activators of miR-122 sensor in Huh7 cells | Huh7 psiCHECK-miR122 Renilla luciferase sensor, 48 h | AID 623901 | activation, % at 12.5 µM | 340,000 tested, 0.14% active;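 active means mean activation of 30% or more, with every replicate also reaching 30%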;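 further: higher luciferase signal means stronger suppression of miR-122 activity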
Of the large screens only hits and unclear results are named; the others gave an inactive call.

C[C@@H]1CN([C@H](C)CO)C(=O)c2cc(-c3ccccc3F)cnc2O[C@H]1CN(C)C(=O)C1CCCCC1	none
C[C@H](CO)N1C[C@H](C)[C@H](CN(C)Cc2ccncc2)Oc2ncc(-c3cncnc3)cc2C1=O	none
Cc1nn(Cc2ccccc2Cl)c2sc(C(=O)OC3CCCC3=O)cc12 (stereo not drawn)	miR-122 inh 36
COCC(=O)Nc1ccc2c(c1)C(=O)N(C)[C@@H]1CC[C@H](CC(=O)NCCCN(C)C)O[C@H]1CO2	miR-122 inh 45
C[C@H]1CN([C@@H](C)CO)S(=O)(=O)c2ccc(-c3ccccc3)cc2O[C@H]1CN(C)Cc1cncnc1	none
COc1ccc(C(=O)Nc2ccc3c(c2)OC[C@@H](C)N(C)C[C@@H](C)[C@H](OC)CN(C)C3=O)cc1	none
FC(F)(F)c1cc(CCN2CCNC[C@@H]2CC2CCCCC2)cc(C(F)(F)F)c1	miR-122 inh 38
COCC#Cc1cnc2c(c1)C(=O)N([C@H](C)CO)C[C@H](C)[C@@H](CN(C)C(=O)Cc1ccccc1)O2	none
C[C@@H]1CN([C@H](C)CO)S(=O)(=O)c2ccc(-c3ccc(C#N)cc3)cc2O[C@H]1CN(C)C(=O)C1CC1	none
C[C@@H]1CN([C@@H](C)CO)C(=O)c2cc(C#Cc3ccccc3F)cnc2O[C@@H]1CN(C)C(=O)C1CCOCC1	none
CO[C@@H]1CN(C)C(=O)c2ccc(NC(=O)C3CCC3)cc2OC[C@H](C)NC[C@@H]1C	none
C[C@H]1CN([C@@H](C)CO)C(=O)c2cc(/C=C/c3ccccc3)cnc2O[C@H]1CN(C)C(=O)Cc1ccccn1	none
CC(=O)N(C)C[C@@H]1Oc2cc(C#CC3(O)CCCC3)ccc2S(=O)(=O)N([C@@H](C)CO)C[C@@H]1C	none
C[C@H]1CN([C@@H](C)CO)C(=O)c2cccc(NC(=O)C3CCOCC3)c2O[C@@H]1CN(C)Cc1ccc(C(F)(F)F)cc1	none
Cc1noc(C)c1NC(=O)N(C)C[C@@H]1Oc2ncc(C#CCC(C)C)cc2C(=O)N([C@H](C)CO)C[C@H]1C	none
COCC#Cc1cnc2c(c1)C(=O)N([C@H](C)CO)C[C@H](C)[C@@H](CN(C)C(=O)Nc1ccccc1OC)O2	none
NC1=NC[C@@H](CC2CCCCC2)N1CCc1cc(C(F)(F)F)cc(C(F)(F)F)c1	miR-122 inh 35
COCC(=O)Nc1ccc2c(c1)C(=O)N(C)[C@@H]1CC[C@H](CC(=O)NCc3ccccc3F)O[C@H]1CO2	miR-122 inh 50
Cc1nn(Cc2ccc(Cl)c(Cl)c2)c(C)c1NC(=O)c1sc2ccccc2c1Cl	miR-122 inh 32
CN1C(=O)c2cc(NC(=O)c3cccc(F)c3)ccc2OC[C@@H]2O[C@H](CC(=O)Nc3ccccc3)CC[C@H]21	miR-122 inh 55.0
COc1ccc(NC(=O)N2CCCCN3[C@H](CO)[C@H](c4ccc(C#CCC(C)C)cc4)[C@H]3C2)cc1	miR-122 inh 34
C[C@H]1CN([C@@H](C)CO)C(=O)c2cc(/C=C/c3ccccc3)cnc2O[C@H]1CN(C)Cc1ccccc1F	none
C[C@H](CO)N1C[C@H](C)[C@@H](CN(C)Cc2ccc(C(F)(F)F)cc2)Oc2c(NC(=O)c3nc4ccccc4s3)cccc2C1=O	none
C[C@@H]1CN([C@@H](C)CO)C(=O)c2cc(/C=C/c3ccccc3)cnc2O[C@H]1CN(C)C(=O)C1CCOCC1	none
CCCC#Cc1cnc2c(c1)C(=O)N([C@@H](C)CO)C[C@H](C)[C@@H](CN(C)C(=O)Cc1ccccc1)O2	none
CO[C@H]1CN(C)C(=O)c2cc(NC(=O)c3ccc(F)cc3)ccc2OC[C@@H](C)N(C)C[C@H]1C	none
C[C@H](CO)N1C[C@H](C)[C@H](CN(C)CC2CCOCC2)Oc2ncc(C#CCc3ccccc3)cc2C1=O	none
C[C@@H]1CN([C@@H](C)CO)C(=O)c2cc(-c3ccc(F)cc3)cnc2O[C@@H]1CN(C)Cc1cccnc1	none
C[C@H](CO)N1C[C@H](C)[C@H](CN(C)C(=O)C2CC2)Oc2cc(C#CC3CC3)ccc2S1(=O)=O	none
COc1ccc(-c2oc3ncn(CCN4CCOCC4)c(=N)c3c2-c2ccc(OC)cc2)cc1	miR-122 inh 42
CC(C)C(=O)NC(c1cccc([N+](=O)[O-])c1)c1ccc2cccnc2c1O (stereo not drawn)	miR-122 inh 41
C[C@@H]1CN([C@@H](C)CO)C(=O)c2cc(-c3ccccc3F)cnc2O[C@@H]1CN(C)C(=O)C1CCCCC1	none
COc1cccc(-c2cnc3c(c2)C(=O)N([C@H](C)CO)C[C@H](C)[C@H](CN(C)Cc2cccc(C(F)(F)F)c2)O3)c1	none
C[C@@H]1CN([C@H](C)CO)C(=O)c2cc(/C=C/c3ccccc3)cnc2O[C@H]1CN(C)C(=O)c1cccc(F)c1	none
C[C@H]1CN([C@@H](C)CO)C(=O)c2cc(/C=C/c3ccccc3)cnc2O[C@@H]1CN(C)Cc1cccc(C(=O)O)c1	none
CCCNC(=O)N(C)C[C@@H]1Oc2ncc(/C=C/c3ccccc3)cc2C(=O)N([C@H](C)CO)C[C@@H]1C	none
C[C@H]1CN([C@@H](C)CO)S(=O)(=O)c2ccc(C#CC3CC3)cc2O[C@H]1CN(C)Cc1ccccn1	none
CCCC(=O)Nc1ccc2c(c1)C(=O)N(C)[C@H]1CC[C@@H](CC(=O)NCC(F)(F)F)O[C@H]1CO2	none
C[C@H](CO)N1C[C@H](C)[C@H](CN(C)C(=O)Cc2ccccc2)Oc2ncc(C#CC3(O)CCCC3)cc2C1=O	none
C[C@@H]1CN([C@@H](C)CO)S(=O)(=O)c2ccc(C#C[C@@H](C)O)cc2O[C@H]1CN(C)C	none
C[C@H](CO)N1C[C@H](C)[C@H](CN(C)Cc2ccc(C(=O)O)cc2)Oc2ncc(-c3ccc(F)cc3)cc2C1=O	none
COc1ccc(NC(=O)CCN2C(=O)c3ccccc3C2=O)cc1	none
Cc1ccc(S(=O)(=O)N2CC[C@@H]3[C@@H](CO)Nc4ccc(-c5ccccc5F)cc4[C@@H]32)cc1	none
CO[C@@H]1CN(C)C(=O)c2cc(NC(=O)c3ccc(F)cc3)ccc2OC[C@@H](C)N(C)C[C@@H]1C	none
Cc1cc(C(C)(C)CC(C)(C)C)ccc1OCCOCC[N+](C)(C)Cc1ccccc1	miR-122 inh 57.6
C[C@H](CO)N1C[C@H](C)[C@@H](CN(C)C(=O)C2CC2)Oc2ncc(C#Cc3cccc(F)c3)cc2C1=O	none
COc1cc(Cl)cc(/C=N\NC(=O)c2ccc3c(c2)OCO3)c1O	miR-122 inh 40.5
C[C@@H]1CN([C@H](C)CO)S(=O)(=O)c2ccc(C#Cc3ccccn3)cc2O[C@H]1CN(C)Cc1ccc(F)cc1	none
C[C@H](CO)N1C[C@H](C)[C@H](CN(C)C(=O)Nc2ccc3c(c2)OCO3)Oc2ncc(-c3ccc(F)cc3)cc2C1=O	none
COCC#Cc1cnc2c(c1)C(=O)N([C@@H](C)CO)C[C@H](C)[C@H](CN(C)C(=O)Nc1ccc(OC)cc1)O2	none
Cc1ccc(-c2cnc3c(c2)C(=O)N([C@@H](C)CO)C[C@H](C)[C@@H](CN(C)Cc2ccccc2F)O3)cc1	none
CN1C(=O)c2cc(NC(=O)Cc3cccs3)ccc2OC[C@@H]2O[C@H](CC(=O)NCC3CCCCC3)CC[C@@H]21	none
COCC(=O)NC[C@H]1[C@H](c2ccccc2)[C@@H](CO)N1C(=O)c1ccccc1	none
CC(C)CC#Cc1cnc2c(c1)C(=O)N([C@@H](C)CO)C[C@@H](C)[C@H](CN(C)C(=O)Nc1cccc(F)c1)O2	none
CC(C)C#Cc1cnc2c(c1)C(=O)N([C@@H](C)CO)C[C@@H](C)[C@@H](CN(C)Cc1ccccn1)O2	none
COCC(=O)Nc1ccc2c(c1)OC[C@H](C)NC[C@@H](C)[C@@H](OC)CN(C)C2=O	none
Cc1ccc(-c2ccc3c(c2)O[C@@H](CN(C)C(=O)NC(C)C)[C@H](C)CN([C@H](C)CO)S3(=O)=O)cc1	none

From PubChem
